Screening data as filed in PubChem BioAssay.
PriA SSB inh: K. pneumoniae PriA-SSBct interaction inhibition; AlphaScreen SSBct-PriA binding, biotinylated peptide; inhibition, % at 33 µM; 430,000 compounds, 0.6% hits; AID 1272365; in the data active = inhibition mostly above about 37%, no sharp cut-off; inactive = mostly below about 20%
RecA intein inh: Mtb RecA intein splicing inhibition | 290,000 compounds, 0.75% hits | cell-free RecA intein splicing, fluorescence | inhibition, % (test concentration not listed); in the data active = inhibition above about 30%
Target sequence (P9WHJ3 whole entry, looked up): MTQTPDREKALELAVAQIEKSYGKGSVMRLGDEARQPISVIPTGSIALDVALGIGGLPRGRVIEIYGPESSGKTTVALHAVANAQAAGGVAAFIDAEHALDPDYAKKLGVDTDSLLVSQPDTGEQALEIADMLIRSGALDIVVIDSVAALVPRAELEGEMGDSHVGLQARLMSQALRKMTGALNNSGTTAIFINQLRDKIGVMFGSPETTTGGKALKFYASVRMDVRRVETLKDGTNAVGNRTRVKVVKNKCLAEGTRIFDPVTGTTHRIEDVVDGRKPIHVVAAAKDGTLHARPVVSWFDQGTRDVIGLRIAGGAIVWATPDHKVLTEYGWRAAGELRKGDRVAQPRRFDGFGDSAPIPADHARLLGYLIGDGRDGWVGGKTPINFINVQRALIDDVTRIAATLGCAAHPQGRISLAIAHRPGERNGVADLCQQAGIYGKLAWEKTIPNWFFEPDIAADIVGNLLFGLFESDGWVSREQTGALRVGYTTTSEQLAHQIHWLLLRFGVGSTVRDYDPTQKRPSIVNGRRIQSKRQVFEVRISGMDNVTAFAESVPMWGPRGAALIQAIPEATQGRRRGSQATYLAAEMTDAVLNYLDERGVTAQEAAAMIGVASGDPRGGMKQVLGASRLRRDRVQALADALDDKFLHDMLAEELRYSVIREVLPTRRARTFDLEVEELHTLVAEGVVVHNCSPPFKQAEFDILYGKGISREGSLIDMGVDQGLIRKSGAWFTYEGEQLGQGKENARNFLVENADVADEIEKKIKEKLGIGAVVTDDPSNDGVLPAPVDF
PrPC TRFRET: cell surface PrPC inhibition, primary TR-FRET screen; inhibition, % at 13.8 µM; 370,000 compounds, 0.43% hits; AID 720596; TR-FRET read-out; in the data active = inhibition above about 24%
BJeLR lethal: kills HRASV12-expressing BJeLR cells; BJeLR (HRASV12) viability, CellTiter-Glo ATP luminescence, 48 h; inhibition, % (test concentration not listed); 300,000 compounds, 0.17% hits; AID 1554; in the data active = inhibition above about 50%
PfHsp40 yeast: compounds rescuing yeast from Plasmodium falciparum HSP40 toxicity | S. cerevisiae expressing PfHsp40, growth rescue, ATP luminescence | growth rescue, % at 12.5 µM | AID 504582 | 340,000 compounds, 0.68% hits; in the data active = growth rescue above about 28%, passing the limit was not always enough;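 also: yeast W303a lacking pdr1 and pdr3 grown in galactose medium; growth measured after three days at 30 °C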
PrP 5UTR inh: inhibition of PrP 5' UTR reporter expression; cell-based PrP 5' UTR mRNA reporter, plate reader; AID 488862; inhibition, % (concentration not given with the values); 340,000 compounds, 0.35% hits; in the data active = inhibition above about 52%
GFP chromo cs: counter-screen GFP chromophore formation inhibition. EC50, µM. cell-free GFP chromophore formation, fluorescence. 2,100 compounds, 83% hits. shares compounds with RecA intein inh; call rule not given here
Numbers stand for hits. A selection: hits, their analogues and other compounds. The true share with any hit is near 1.9%.

How did Cc1ccsc1C=Nc1ccc(O)cc1 do in these assays?
PriA SSB inh: inactive; RecA intein inh: 77.6; BJeLR lethal: inactive; PfHsp40 yeast: inactive; PrP 5UTR inh: inactive; GFP chromo cs: 36.2

What do the screens show for `CCOC(=O)/C(C#N)=C/c1cccc(C)c1`?
PriA SSB inh: inactive; RecA intein inh: inactive; PrPC TRFRET: inactive; BJeLR lethal: inactive; PfHsp40 yeast: inactive; PrP 5UTR inh: inactive

Results for N#CCCn1[nH]c(-c2ccccc2)cc1=O ?
PriA SSB inh: inactive; RecA intein inh: 97; PrPC TRFRET: inactive; BJeLR lethal: inactive; PfHsp40 yeast: inactive; PrP 5UTR inh: inactive; GFP chromo cs: 5.1

How did N#CC1=C(N)C(C#N)(C#N)C(c2cccnc2)C2CN(C(=O)OCc3ccccc3)CC=C12 (stereo unspecified) do in these assays?
PriA SSB inh: inactive; RecA intein inh: 45; PrPC TRFRET: inactive; BJeLR lethal: inactive; PfHsp40 yeast: inactive; PrP 5UTR inh: inactive; GFP chromo cs: 4.4

Results for Cc1cccc(C)c1-n1cccc1/C=C1\SC(=S)N(c2cccc(C(=O)O)c2)C1=O ?
PriA SSB inh: inactive; RecA intein inh: 33; PrPC TRFRET: inactive; BJeLR lethal: inactive; PfHsp40 yeast: inactive; PrP 5UTR inh: inactive; GFP chromo cs: 11

What do the screens show for `COc1ccc(S(=O)(=O)Nc2cc(SCC(=O)O)c(O)c3ccccc23)cc1`?
PriA SSB inh: inactive; RecA intein inh: 96; PrPC TRFRET: inactive; BJeLR lethal: inactive; PfHsp40 yeast: inactive; PrP 5UTR inh: inactive; GFP chromo cs: 0.65

Results for COc1ccc(S(=O)(=O)N(C)c2ccc(OC(=O)C(C)Oc3ccc(F)cc3)cc2)cc1 (stereo unspecified) ?
PriA SSB inh: inactive; RecA intein inh: inactive; PrPC TRFRET: inactive; BJeLR lethal: inactive; PfHsp40 yeast: inactive; PrP 5UTR inh: inactive

How did Cc1sc2ncnc(Sc3ccccc3C(=O)Nc3ccc(C#N)cc3)c2c1C do in these assays?
PriA SSB inh: inactive; RecA intein inh: inactive; PrPC TRFRET: inactive; BJeLR lethal: inactive; PfHsp40 yeast: inactive; PrP 5UTR inh: inactive

Results for NS(=O)(=O)c1ccc(NC2=CC(=O)C(=O)c3ccccc32)cc1 ?
PriA SSB inh: inactive; RecA intein inh: 92; PrPC TRFRET: inactive; BJeLR lethal: inactive; PfHsp40 yeast: inactive; PrP 5UTR inh: inactive; GFP chromo cs: 2.6

Results for C=CCN(c1ccccc1)S(=O)(=O)c1cccc(C(=O)Nc2nnc(SCC)s2)c1 ?
PriA SSB inh: inactive; RecA intein inh: inactive; PrPC TRFRET: inactive; BJeLR lethal: inactive; PfHsp40 yeast: inactive; PrP 5UTR inh: inactive

How did N#CC1=C(N)Oc2cc(O)ccc2C1c1cccnc1 (stereo unspecified) do in these assays?
PriA SSB inh: inactive; PrPC TRFRET: inactive; BJeLR lethal: inactive; PfHsp40 yeast: inactive; PrP 5UTR inh: inactive

How did COc1ccc(CNC(=O)C(c2ccc(C)o2)N(C(=O)c2snc(C(N)=O)c2N)c2ccccc2OC)cc1 (stereo unspecified) do in these assays?
PriA SSB inh: inactive; RecA intein inh: 36; PrPC TRFRET: inactive; BJeLR lethal: inactive; PfHsp40 yeast: inactive; PrP 5UTR inh: inactive; GFP chromo cs: inactive

How did CCOC(=O)CSc1nnc(NCC(=O)OC(C)C)c(=O)[nH]1 do in these assays?
PriA SSB inh: inactive; RecA intein inh: 54.6; PrPC TRFRET: inactive; BJeLR lethal: inactive; PfHsp40 yeast: inactive; PrP 5UTR inh: inactive; GFP chromo cs: 36.6

How did CCOC(=O)C(C#N)C(c1cccnc1)c1c(C)[nH][nH]c1=O (stereo unspecified) do in these assays?
PriA SSB inh: inactive; RecA intein inh: 78.2; PrPC TRFRET: inactive; BJeLR lethal: inactive; PfHsp40 yeast: inactive; PrP 5UTR inh: inactive; GFP chromo cs: 11.5

What do the screens show for `COCc1[nH]nc2c1C(c1ccsc1)C(C#N)=C(N)O2` (stereo unspecified)?
PriA SSB inh: inactive; RecA intein inh: 64; PrPC TRFRET: inactive; BJeLR lethal: inactive; PfHsp40 yeast: inactive; PrP 5UTR inh: inactive; GFP chromo cs: 35

How did Cc1ccc(NC(=O)C2CCN(C(=O)c3ccccc3C)CC2)nc1 do in these assays?
PriA SSB inh: inactive; RecA intein inh: inactive; PrPC TRFRET: inactive; BJeLR lethal: inactive; PfHsp40 yeast: inconclusive; PrP 5UTR inh: inactive

How did Cc1ccc(CNC(=O)CC2CCCCN2S(=O)(=O)c2ccccc2)cc1 (stereo unspecified) do in these assays?
PriA SSB inh: inactive

How did Cc1ccc(F)cc1S(=O)(=O)N1CCN(c2nc(N3CCOCC3)nc(-n3ccnc3)n2)CC1 do in these assays?
PriA SSB inh: inactive

What do the screens show for `Nc1nc(SCc2ccc(Cl)cc2Cl)n[nH]1`?
PriA SSB inh: inactive; RecA intein inh: inactive; PrPC TRFRET: inactive; BJeLR lethal: inactive; PfHsp40 yeast: inactive; PrP 5UTR inh: inactive

Results for CCOc1ccc(S(=O)(=O)NCc2cccnc2)cc1C ?
PriA SSB inh: inactive; RecA intein inh: 39.9; PrPC TRFRET: inactive; BJeLR lethal: inactive; PfHsp40 yeast: inactive; PrP 5UTR inh: inactive; GFP chromo cs: inactive

What do the screens show for `COc1ccc(S(=O)(=O)NCc2cccnc2)cc1C`?
PriA SSB inh: inactive; RecA intein inh: inactive; PrPC TRFRET: inactive; BJeLR lethal: inactive; PfHsp40 yeast: inactive; PrP 5UTR inh: inactive

How did O=S(=O)(NCCc1ccoc1)c1ccc2c(c1)CCCC2 do in these assays?
PriA SSB inh: inactive

Results for Cn1/c(=N/NC(=O)c2ccncc2)sc2ccccc21 ?
PriA SSB inh: inactive

Results for Nc1c(O)cccc1C(=O)O ?
PriA SSB inh: inactive; RecA intein inh: 71; PrPC TRFRET: inactive; BJeLR lethal: inactive; PfHsp40 yeast: inactive; PrP 5UTR inh: inactive; GFP chromo cs: 6.1

Results for COc1ccc(C2C(C#N)=C(N)OC3=C2C(=O)CCC3)cc1Cn1nc(C)c([N+](=O)[O-])c1C (stereo unspecified) ?
PriA SSB inh: inactive; RecA intein inh: inactive; PrPC TRFRET: inactive; BJeLR lethal: inactive; PfHsp40 yeast: inactive; PrP 5UTR inh: inactive

What do the screens show for `Cc1ccc(Cn2cnc3c(cnn3CCNC(=O)c3ccc(C)cc3)c2=O)cc1`?
PriA SSB inh: inactive

Results for CCOC(=O)c1c(OCC)[nH]c2c1cc(O)c1ccccc12 ?
PriA SSB inh: inactive; RecA intein inh: 95.3; PrPC TRFRET: inactive; BJeLR lethal: inactive; PfHsp40 yeast: inactive; PrP 5UTR inh: inactive; GFP chromo cs: 4.26

How did COc1ccc(Nc2cnn(-c3nc4ccccc4s3)c(=O)c2Cl)cc1 do in these assays?
PriA SSB inh: inactive; RecA intein inh: 47; PrPC TRFRET: inactive; BJeLR lethal: inactive; PfHsp40 yeast: inactive; PrP 5UTR inh: inactive; GFP chromo cs: 6.7

How did COc1cccc2sc(N(CCCN(C)C)C(=O)c3ccc(S(=O)(=O)N4CCc5ccccc5C4)cc3)nc12 do in these assays?
PriA SSB inh: inactive; RecA intein inh: inactive; PrPC TRFRET: inactive; BJeLR lethal: inactive; PfHsp40 yeast: inactive; PrP 5UTR inh: inactive

Results for Nc1cc2nn(-c3ccccc3)nc2cc1Cl ?
PriA SSB inh: inactive; RecA intein inh: 63; PrPC TRFRET: inactive; BJeLR lethal: inactive; PfHsp40 yeast: inactive; PrP 5UTR inh: inactive; GFP chromo cs: 37

Results for O=C(CCl)Nc1ccc(-c2ccccc2)cc1 ?
PriA SSB inh: inactive; RecA intein inh: 75; PrPC TRFRET: inactive; BJeLR lethal: inactive; PfHsp40 yeast: inactive; PrP 5UTR inh: inactive; GFP chromo cs: 24

What do the screens show for `CCc1ccc(NC(=O)CSc2ccc(-c3sc(C)nc3C)nn2)cc1`?
PriA SSB inh: inactive; RecA intein inh: 82.3; PrPC TRFRET: inactive; BJeLR lethal: inactive; PfHsp40 yeast: inactive; PrP 5UTR inh: inactive; GFP chromo cs: inactive
